Laboratory results taken from the supplement of paper PMC10849652.
Of roughly 7,900 targets only a part is listed; those with a hit were picked by preference. About 0.6% of all pairs of compound and target were hits.

Compound: c1cn2cc(-c3ccc4cn[nH]c4c3)nc(Nc3ccc(N4CCOCC4)cc3)c2n1 [entospletinib]
Test: log2 fold change, soluble protein after heating vs DMSO (PISA); higher = thermal stabilisation; K562 cells, 10 uM, 30 min; active = over 0.2 and 3.5 SD of the protein, either way, in both replicates (recomputed)
In short: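 Thermal stability values are relative to control samples and come from duplicates. They are expressed as log2 fold changes. For measurement, K562 cells (2×10^6 cells/mL) received 10 μM compound for 30 min, and aliquots were heated for 3 min over 48°C-58°C, pooled, and extracted at 4°C in PBS with 0.5% NP-40. Soluble protein, the supernatant after 21,000xg for 90 min, was quantified by TMTpro 16plex LC-MS/MS with equalised channel sums.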

UniProt O15027, sequence (O15027 whole entry, looked up): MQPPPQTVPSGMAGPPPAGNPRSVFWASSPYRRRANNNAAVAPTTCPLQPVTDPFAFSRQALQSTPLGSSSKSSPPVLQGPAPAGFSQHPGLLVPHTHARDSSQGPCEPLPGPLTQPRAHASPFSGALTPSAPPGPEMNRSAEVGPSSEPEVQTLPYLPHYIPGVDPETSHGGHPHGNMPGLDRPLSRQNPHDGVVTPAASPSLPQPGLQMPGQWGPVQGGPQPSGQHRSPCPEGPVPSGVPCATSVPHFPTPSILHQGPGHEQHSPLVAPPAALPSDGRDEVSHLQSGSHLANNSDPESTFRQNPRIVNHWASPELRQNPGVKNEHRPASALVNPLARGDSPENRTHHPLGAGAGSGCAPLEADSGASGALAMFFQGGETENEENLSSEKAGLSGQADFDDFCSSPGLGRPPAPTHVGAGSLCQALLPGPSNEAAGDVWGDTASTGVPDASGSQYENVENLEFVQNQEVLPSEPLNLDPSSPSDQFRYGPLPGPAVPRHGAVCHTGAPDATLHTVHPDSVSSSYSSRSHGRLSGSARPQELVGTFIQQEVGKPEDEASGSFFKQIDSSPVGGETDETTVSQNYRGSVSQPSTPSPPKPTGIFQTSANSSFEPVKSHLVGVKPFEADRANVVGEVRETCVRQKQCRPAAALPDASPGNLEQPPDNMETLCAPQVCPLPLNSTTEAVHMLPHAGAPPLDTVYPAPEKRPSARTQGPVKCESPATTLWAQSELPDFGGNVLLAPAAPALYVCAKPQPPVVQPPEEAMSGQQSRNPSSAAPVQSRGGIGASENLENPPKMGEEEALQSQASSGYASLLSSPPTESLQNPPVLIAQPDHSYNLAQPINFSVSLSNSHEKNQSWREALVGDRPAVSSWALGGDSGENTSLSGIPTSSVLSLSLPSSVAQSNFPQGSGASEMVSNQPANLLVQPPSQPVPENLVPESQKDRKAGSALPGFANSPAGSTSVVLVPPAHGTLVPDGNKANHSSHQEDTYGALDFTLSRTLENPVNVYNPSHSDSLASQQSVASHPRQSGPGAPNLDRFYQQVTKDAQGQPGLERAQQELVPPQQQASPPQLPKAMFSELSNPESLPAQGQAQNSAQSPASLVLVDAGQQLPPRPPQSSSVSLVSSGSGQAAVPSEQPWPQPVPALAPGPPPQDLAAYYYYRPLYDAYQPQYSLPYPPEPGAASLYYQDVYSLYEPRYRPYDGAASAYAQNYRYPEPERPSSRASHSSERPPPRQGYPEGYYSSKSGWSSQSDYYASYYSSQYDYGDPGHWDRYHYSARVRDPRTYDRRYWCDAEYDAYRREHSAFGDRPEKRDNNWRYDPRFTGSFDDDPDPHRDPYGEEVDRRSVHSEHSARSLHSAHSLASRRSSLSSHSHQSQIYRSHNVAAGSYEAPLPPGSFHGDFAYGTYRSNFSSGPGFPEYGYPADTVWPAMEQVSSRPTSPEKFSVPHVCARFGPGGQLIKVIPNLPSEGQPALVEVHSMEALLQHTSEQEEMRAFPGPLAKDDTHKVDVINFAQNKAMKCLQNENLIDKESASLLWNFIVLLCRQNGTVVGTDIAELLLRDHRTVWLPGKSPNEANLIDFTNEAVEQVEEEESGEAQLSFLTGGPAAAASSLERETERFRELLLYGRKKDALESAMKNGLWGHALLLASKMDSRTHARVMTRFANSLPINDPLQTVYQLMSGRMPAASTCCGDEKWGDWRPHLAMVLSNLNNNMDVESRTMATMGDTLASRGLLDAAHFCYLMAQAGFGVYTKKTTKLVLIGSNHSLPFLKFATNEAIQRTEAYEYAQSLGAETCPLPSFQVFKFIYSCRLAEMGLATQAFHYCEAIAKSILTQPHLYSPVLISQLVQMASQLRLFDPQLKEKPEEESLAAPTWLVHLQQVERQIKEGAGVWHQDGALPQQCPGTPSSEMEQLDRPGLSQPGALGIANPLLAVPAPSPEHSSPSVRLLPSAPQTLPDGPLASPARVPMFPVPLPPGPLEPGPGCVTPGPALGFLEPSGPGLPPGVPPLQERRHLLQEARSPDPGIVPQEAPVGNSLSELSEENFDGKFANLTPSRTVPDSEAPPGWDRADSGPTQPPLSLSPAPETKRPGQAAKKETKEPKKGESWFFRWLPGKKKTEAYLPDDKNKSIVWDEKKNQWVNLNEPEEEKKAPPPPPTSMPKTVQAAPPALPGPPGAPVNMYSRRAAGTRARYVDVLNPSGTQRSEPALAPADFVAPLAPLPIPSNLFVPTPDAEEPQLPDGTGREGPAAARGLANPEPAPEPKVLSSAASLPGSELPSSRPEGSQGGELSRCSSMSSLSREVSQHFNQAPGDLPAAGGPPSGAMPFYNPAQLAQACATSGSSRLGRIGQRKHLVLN
UniProt Q8TC12, sequence (Q8TC12 whole entry, looked up): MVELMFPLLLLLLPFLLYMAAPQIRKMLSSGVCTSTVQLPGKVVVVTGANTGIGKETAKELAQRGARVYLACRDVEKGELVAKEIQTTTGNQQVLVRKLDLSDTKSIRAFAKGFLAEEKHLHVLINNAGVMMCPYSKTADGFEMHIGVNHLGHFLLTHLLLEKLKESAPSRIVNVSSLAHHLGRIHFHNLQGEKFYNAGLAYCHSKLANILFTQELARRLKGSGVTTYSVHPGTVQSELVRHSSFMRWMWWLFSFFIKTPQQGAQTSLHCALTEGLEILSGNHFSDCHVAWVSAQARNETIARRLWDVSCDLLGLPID
UniProt Q9NTJ5, sequence (Q9NTJ5 whole entry, looked up): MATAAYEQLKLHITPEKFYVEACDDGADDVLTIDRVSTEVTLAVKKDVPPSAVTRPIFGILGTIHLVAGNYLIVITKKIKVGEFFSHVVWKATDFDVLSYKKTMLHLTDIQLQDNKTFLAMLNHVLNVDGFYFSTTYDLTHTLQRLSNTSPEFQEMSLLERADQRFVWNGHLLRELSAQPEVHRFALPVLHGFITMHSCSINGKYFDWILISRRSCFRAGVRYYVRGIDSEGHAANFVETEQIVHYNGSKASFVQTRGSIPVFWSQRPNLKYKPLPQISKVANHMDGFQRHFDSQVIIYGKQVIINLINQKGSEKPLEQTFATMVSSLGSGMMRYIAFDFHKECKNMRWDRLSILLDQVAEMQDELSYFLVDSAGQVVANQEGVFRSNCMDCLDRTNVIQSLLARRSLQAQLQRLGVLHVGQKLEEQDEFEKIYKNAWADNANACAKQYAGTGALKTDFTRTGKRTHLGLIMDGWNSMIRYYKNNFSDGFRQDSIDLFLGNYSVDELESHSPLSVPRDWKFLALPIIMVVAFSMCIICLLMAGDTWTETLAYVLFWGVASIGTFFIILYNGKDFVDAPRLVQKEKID
UniProt A6NEQ0, sequence (A6NEQ0 whole entry, looked up): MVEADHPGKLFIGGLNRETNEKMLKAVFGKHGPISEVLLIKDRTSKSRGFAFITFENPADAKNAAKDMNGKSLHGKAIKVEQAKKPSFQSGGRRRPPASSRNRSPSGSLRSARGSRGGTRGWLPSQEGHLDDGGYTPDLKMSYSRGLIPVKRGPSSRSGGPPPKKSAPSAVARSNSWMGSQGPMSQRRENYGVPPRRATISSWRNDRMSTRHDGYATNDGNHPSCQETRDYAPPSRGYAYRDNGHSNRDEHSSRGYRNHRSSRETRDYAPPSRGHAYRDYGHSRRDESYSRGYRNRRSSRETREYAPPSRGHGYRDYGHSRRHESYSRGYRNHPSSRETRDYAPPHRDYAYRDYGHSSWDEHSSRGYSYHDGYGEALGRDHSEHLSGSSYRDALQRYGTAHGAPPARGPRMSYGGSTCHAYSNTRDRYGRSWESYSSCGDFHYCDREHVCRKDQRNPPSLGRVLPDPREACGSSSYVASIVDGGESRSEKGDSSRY
UniProt O95059, sequence (O95059 whole entry, looked up): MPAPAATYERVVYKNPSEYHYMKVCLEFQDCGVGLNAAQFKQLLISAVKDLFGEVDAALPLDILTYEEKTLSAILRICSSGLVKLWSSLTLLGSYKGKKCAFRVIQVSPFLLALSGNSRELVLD
UniProt Q9H2X9, sequence (Q9H2X9 whole entry, looked up): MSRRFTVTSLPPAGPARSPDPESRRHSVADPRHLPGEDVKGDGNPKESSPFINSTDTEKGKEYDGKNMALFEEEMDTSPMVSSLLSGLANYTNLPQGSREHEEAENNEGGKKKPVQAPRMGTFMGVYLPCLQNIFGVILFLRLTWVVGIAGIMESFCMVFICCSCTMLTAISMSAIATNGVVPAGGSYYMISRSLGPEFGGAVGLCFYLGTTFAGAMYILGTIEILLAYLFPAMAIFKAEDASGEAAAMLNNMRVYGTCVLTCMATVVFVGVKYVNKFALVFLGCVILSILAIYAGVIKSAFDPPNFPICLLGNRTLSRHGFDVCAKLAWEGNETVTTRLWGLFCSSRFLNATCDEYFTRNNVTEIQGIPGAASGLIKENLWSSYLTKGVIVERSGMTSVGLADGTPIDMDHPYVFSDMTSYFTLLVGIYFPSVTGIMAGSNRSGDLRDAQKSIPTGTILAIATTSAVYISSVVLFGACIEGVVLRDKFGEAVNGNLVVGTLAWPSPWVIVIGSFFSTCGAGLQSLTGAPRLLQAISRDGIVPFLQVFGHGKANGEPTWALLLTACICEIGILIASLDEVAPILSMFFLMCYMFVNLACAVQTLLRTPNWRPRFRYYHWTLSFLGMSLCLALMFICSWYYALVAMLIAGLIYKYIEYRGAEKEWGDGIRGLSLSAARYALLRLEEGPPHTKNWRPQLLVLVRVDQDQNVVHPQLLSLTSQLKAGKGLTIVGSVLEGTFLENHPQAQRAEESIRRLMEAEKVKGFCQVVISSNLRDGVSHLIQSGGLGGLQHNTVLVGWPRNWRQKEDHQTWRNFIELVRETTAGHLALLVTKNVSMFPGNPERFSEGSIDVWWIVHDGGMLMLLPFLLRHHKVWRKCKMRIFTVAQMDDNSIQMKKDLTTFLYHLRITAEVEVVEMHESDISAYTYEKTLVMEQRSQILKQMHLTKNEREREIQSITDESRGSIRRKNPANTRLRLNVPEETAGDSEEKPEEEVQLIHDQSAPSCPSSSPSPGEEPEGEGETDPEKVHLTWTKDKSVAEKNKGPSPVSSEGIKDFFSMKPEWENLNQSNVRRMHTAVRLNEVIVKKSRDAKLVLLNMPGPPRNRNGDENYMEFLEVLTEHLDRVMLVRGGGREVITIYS

log2 fold change, inactive:
SAFB2 (UniProt Q14151) 0.05
RDH13 (UniProt Q8NBN7) -0.009
RAB3IL1 (UniProt E9PK89) -0.039
SACM1L (UniProt Q9NTJ5) 0.004
SEC16A isoform 5 (UniProt O15027) 0.069
RCOR1 (UniProt Q9UKL0) 0.002
RPS9 (UniProt P46781) 0.042
RAD50 isoform 2 (UniProt Q92878) -0.02
RUNX1 isoform 8 (UniProt Q01196) 0.116
SCO2 (UniProt O43819) -0.118
RBMY1E (UniProt A6NEQ0) -0.057
RIOK3 (UniProt O14730) -0.001
SH3GLB2 (UniProt Q9NR46) 0.034
RAVER1 (UniProt E9PAU2) 0.073
SEC31A (UniProt O94979) -0.119
SLC12A5 (UniProt Q9H2X9) -0.081
SEMG2 (UniProt Q02383) -0.048
RDH11 (UniProt Q8TC12) 0.082
RIC8A isoform 3 (UniProt Q9NPQ8) 0.095
SDHAF4 (UniProt Q5VUM1) -0.018
SDCBP isoform 2 (UniProt O00560) -0.2
RPP14 (UniProt O95059) -0.066
